Values joined by “and” are separate entries in the source; they are usually repeats but may differ in a detail not shown here. Equal values may be shown once. This is part of a sample that, as a whole, favours compounds with a hit. Of some 79,000 tested, about 15% had one in any assay. Active and inactive are the calls of the source. No stated cut-off is given here; in the data, active means growth inhibition above about 70%; inactive means the rest.
Tests used:
[1] = NCI Yeast Anticancer Drug Screen. Data for the mec2-1 strain (AID 157); conditions: S. cerevisiae mec2-1 strain, hits give high values
Outline: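 Readout is yeast growth inhibition, normalised to vehicle-treated controls, in the mec2-1 strain exposed to compound.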

[2] = NCI Yeast Anticancer Drug Screen. Data for the sgs1 mgt1 strain (AID 161);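 further: 0% = growth of cultures given vehicle only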; conditions: S. cerevisiae sgs1 mgt1 strain, hits give high values
Outline: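 Percent growth inhibition was derived by comparing compound-exposed mutant yeast with vehicle-exposed cultures. The strain carries alterations in DNA damage repair.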

[3] = NCI Yeast Anticancer Drug Screen. Data for the cln2 rad14 strain (AID 165);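 further: 0% = growth equal to vehicle treated cultures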; conditions: S. cerevisiae cln2 rad14 strain, hits give high values
Outline: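 Relative to vehicle controls, growth inhibition of compound-treated cln2 rad14 yeast was recorded.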

[4] = NCI Yeast Anticancer Drug Screen. Data for the bub3 strain (AID 167); conditions: S. cerevisiae bub3 mutant strain, hits give high values
Outline: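 Part of a panel of yeast mutants defective in DNA damage repair or cell cycle regulation. Each strain is grown with compound, and inhibition is calculated relative to solvent-treated cultures.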

[5] = NCI Yeast Anticancer Drug Screen. Data for the mlh1 rad18 strain (AID 175); conditions: S. cerevisiae mlh1 rad18 strain growth inhibition, hits give high values
Outline: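 Test agents were incubated with a yeast strain of defined genotype (DNA damage repair defect). Inhibition of growth was derived by comparison with vehicle-exposed cultures.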

[6] = NCI Yeast Anticancer Drug Screen. Data for the rad50 strain (AID 155);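 further: 0% = growth of vehicle-only cultures of the same strain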; conditions: S. cerevisiae rad50 strain growth inhibition, hits give high values
Outline: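 Cells are treated with compound, grown, and their growth is then scored against vehicle-only cultures of the same repair-deficient yeast strain.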

[7] = at 5.0 µM (retest, dose inferred, filed as 0.5)
[8] = at 50.0 µM (retest, dose inferred, filed as 5.0)

Measured: growth inhibition

O=C(/C=C\C(=O)Nc1cccc(N(Cc2ccccc2)Cc2ccccc2)c1)Nc1cccc(N(Cc2ccccc2)Cc2ccccc2)c1
active: [1]; at 50.0 µM 87.2% | [2]; at 50.0 µM 85.5% | [5]; at 50.0 µM 82%
inactive: [1]; [7] -10% | [1]; [8] -1% | [2]; [7] 0% | [2]; [8] 5% | [3]; [7] 4% | [3]; [8] 13% | [3]; at 50.0 µM 67% | [4]; [7] -2% | [4]; [8] 3% | [4]; at 50.0 µM 46.2% | [5]; [7] -3% | [5]; [8] 3%

O=C(O)c1ccccc1-c1ccccc1C(=O)Nc1ccc2c(c1)Cc1cc(F)ccc1-2
inactive: [1]; [7] -3% | [2]; [7] -8% | [3]; [7] -19% | [4]; [7] -27% | [5]; [7] -2%
active: [1]; [8] 97% | [1]; at 50.0 µM 97.5% | [2]; [8] 95% | [2]; at 50.0 µM 97.9% | [3]; [8] 96% | [3]; at 50.0 µM 96.8% | [4]; [8] 92% | [4]; at 50.0 µM 97.8% | [5]; [8] 97% | [5]; at 50.0 µM 97.2%

CCCCCCCCCCNC(=O)C[n+]1cccc(C(=O)Nc2ccccc2)c1
active: [1]; [8] 100% | [1]; at 50.0 µM 99.8% | [2]; [8] 100% | [2]; at 50.0 µM 99.9% | [3]; [8] 99% | [3]; at 50.0 µM 99.2% | [4]; [8] 99% | [4]; at 50.0 µM 99.6% | [5]; [8] 100% | [5]; at 50.0 µM 99.8%
inactive: [1]; [7] 10% | [2]; [7] -13% | [3]; [7] 3% | [4]; [7] -1% | [5]; [7] 28%

O=C1OC(C(O)CO)C(O)=C1O (stereo unspecified)
inactive: [6]; at 50.0 µM -17.1% and 7.7% and 12.5% | [1]; at 50.0 µM -25.8% and 0.65% and -15.2% | [2]; at 50.0 µM -4.15% and -7.6% and 14.5% | [3]; at 50.0 µM -0.75% and -1.55% and 7.15% | [4]; at 50.0 µM -1.7% and -0.25% and -0.3% | [5]; at 50.0 µM 1.6% and 8.75% and 6.45%

O=C(O)c1cc2ccc(Cl)cc2c2c1C(=O)c1cc(Cl)ccc1-2
inactive: [6]; [7] 12% | [6]; [8] 50% | [1]; [7] 0% | [1]; [8] 33% | [1]; at 50.0 µM 57.5% | [3]; [7] -3% | [3]; [8] 39% | [4]; [7] -2% | [4]; [8] 33% | [5]; [7] -4% | [5]; [8] 46%
active: [6]; at 50.0 µM 90.3% | [3]; at 50.0 µM 77.3% | [4]; at 50.0 µM 82% | [5]; at 50.0 µM 84.5%

CC(C)n1nnc2ccccc2c1=Nc1ccccc1
active: [1]; [8] 95% | [1]; at 50.0 µM 97% | [2]; [8] 89% | [2]; at 50.0 µM 96.2% | [3]; at 50.0 µM 91.3% | [4]; at 50.0 µM 95.5%
inactive: [1]; [7] -6% | [2]; [7] -2% | [3]; [7] 6% | [3]; [8] 16% | [4]; [7] 0% | [4]; [8] 63%

CCN1/C(=C\c2cc(C)nc(-c3ccccc3)[n+]2C)C=Cc2ccccc21
inactive: [6]; [7] 29% | [1]; [7] 27% | [4]; [7] 64% | [5]; [7] 48%
active: [6]; [8] 97% | [6]; at 50.0 µM 98% | [1]; [8] 99% | [1]; at 50.0 µM 98.1% | [4]; [8] 99% | [4]; at 50.0 µM 98.8% | [5]; [8] 99% | [5]; at 50.0 µM 98.7%

CC(O)C(NC(=O)OCc1ccccc1)C(=O)OC(c1ccccc1)c1ccccc1 (stereo unspecified)
inactive: [6]; [7] 0% | [1]; [7] 17% | [3]; [7] -3% | [4]; [7] 2% | [5]; [7] 10%
active: [6]; [8] 95% | [6]; at 50.0 µM 98% | [1]; [8] 99% | [1]; at 50.0 µM 97.8% | [3]; [8] 96% | [3]; at 50.0 µM 97% | [4]; [8] 97% | [4]; at 50.0 µM 97.3% | [5]; [8] 97% | [5]; at 50.0 µM 96.5%

CCCCN(CCCC)c1ccc2c(c1)C(O)c1ccccc1-2 (stereo unspecified)
active: [1]; [8] 74% | [2]; [8] 78% | [2]; at 50.0 µM 88.1% | [3]; [8] 85% | [3]; at 50.0 µM 74.8% | [4]; [8] 77% | [4]; at 50.0 µM 82% | [5]; [8] 72% | [5]; at 50.0 µM 85.2%
inactive: [1]; [7] 2% | [1]; at 50.0 µM 59.2% | [2]; [7] 4% | [3]; [7] 5% | [4]; [7] 0% | [5]; [7] 15%

C/C(=N\O)c1ccc2cc(Br)c3ccccc3c2c1
active: [6]; [8] 98% | [6]; at 50.0 µM 96.2% | [1]; [8] 98% | [1]; at 50.0 µM 97.4% | [3]; [8] 96% | [3]; at 50.0 µM 96% | [4]; [8] 98% | [4]; at 50.0 µM 95.5% | [5]; [8] 98% | [5]; at 50.0 µM 96.7%
inactive: [6]; [7] 12% | [1]; [7] 1% | [3]; [7] -20% | [4]; [7] 8% | [5]; [7] 3%

OCC(O)C(O)C(O)CO (stereo unspecified)
inactive: [6]; at 50.0 µM -5.35% and 10.4% and 7.75% | [1]; at 50.0 µM -8.1% and 4.3% and 14% | [2]; at 50.0 µM -16% and 7.05% and 14.4% | [3]; at 50.0 µM 4.25% and 2.85% and 13.9% | [4]; at 50.0 µM -45.7% and -5.45% and 0.05% | [5]; at 50.0 µM -8.35% and -4.45% and 10%

Reference: PubChem BioAssay (NCI)
